In PubChem BioAssay (EPA / NIEHS):
Activity calls are given as the source filed them. Rule for the calls: active = hit-call score of the fitted dose curve at least 0.9, where 1 is the maximum; inactive = score below 0.9.

Key:
Settings in all cases: mRNA level, 48 h; actives raise or lower the signal
BCL2L11 (gene 10018) = test: LTEA_HepaRG_BCL2L11: Life Technologies and Expression Analysis (LTEA) Assay for Bcl-2 (BCL2L11) gene using HepaRG (AID 2283473)
Outline: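 Read-out is BCL2L11 transcript level by qRT-PCR, normalized to three housekeeping genes and fitted bidirectionally against 0.5% DMSO vehicle. HepaRG cells received chemicals for 48 h in serum-free induction medium, 100 uM down in half-log dilutions.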

[1] = read-out: Apolipoprotein A-V (APOA5) gene, APOA5 (gene 116519); test: LTEA_HepaRG_APOA5: Life Technologies and Expression Analysis (LTEA) Assay for Apolipoprotein A-V (APOA5) gene using HepaRG (AID 2283474)
Outline: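 Readout is APOA5 transcript level by qRT-PCR on Fluidigm dynamic arrays, normalized to three housekeeping genes. HepaRG cultures received chemicals for 48 h at up to 100 uM (half-log steps, 0.5% DMSO), with gain or loss scored relative to DMSO.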

[2] = read-out: Apoptosis regulator Bcl-2 (Homo sapiens) (UniProt P10415); test: LTEA_HepaRG_BCL2: Life Technologies and Expression Analysis (LTEA) Assay for Bcl-2 gene using HepaRG (AID 2283475)
Outline: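 Differentiated human HepaRG cells in serum-free induction medium exposed 48 h, in duplicate, to 8-point half-log series from 100 uM in 0.5% DMSO. BCL2 mRNA by qRT-PCR (TaqMan/Fluidigm), normalized to ACTB, GAPDH, POLR2A; bidirectional fit against DMSO.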

[3] = read-out: Bcl-2 (BID) gene, BID (gene 637); test: LTEA_HepaRG_BID: Life Technologies and Expression Analysis (LTEA) Assay for Bcl-2 (BID) gene using HepaRG (AID 2283476)
Outline: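 Gene expression by qRT-PCR in HepaRG cells after 48 h exposure, duplicate wells, eight half-log concentrations topping at 100 uM in 0.5% DMSO. Normalized to ACTB, GAPDH, POLR2A; bidirectional fitting relative to DMSO.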

Caspase-3 (Homo sapiens) = Caspase-3 (Homo sapiens) (UniProt P42574); test: LTEA_HepaRG_CASP3: Life Technologies and Expression Analysis (LTEA) Assay for cysteine-aspartic acid protease (CASP3) using HepaRG (AID 2283477)
Caspase-3 (Homo sapiens), sequence (P42574 whole entry, looked up): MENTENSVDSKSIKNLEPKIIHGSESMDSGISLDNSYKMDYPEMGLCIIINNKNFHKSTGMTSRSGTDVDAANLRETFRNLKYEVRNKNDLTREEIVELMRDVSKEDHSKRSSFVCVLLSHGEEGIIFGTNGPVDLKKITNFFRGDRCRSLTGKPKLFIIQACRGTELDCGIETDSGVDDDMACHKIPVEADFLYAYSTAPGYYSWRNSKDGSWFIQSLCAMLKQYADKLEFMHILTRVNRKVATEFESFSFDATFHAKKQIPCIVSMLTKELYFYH
Outline: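 Read-out is CASP3 mRNA level by TaqMan qRT-PCR in human HepaRG cells after 48 h chemical exposure. Eight half-log concentrations topping at 100 uM were tested in 0.5% DMSO; gain or loss was fitted relative to DMSO.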

[4] = read-out: Cytochrome P450 (CYP24A1), CYP24A1 (gene 1591); test: LTEA_HepaRG_CYP24A1: Life Technologies and Expression Analysis (LTEA) Assay for Cytochrome P450 (CYP24A1) using HepaRG (AID 2283478)
Outline: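 HepaRG, 48 h chemical exposure, 8-pt half-log CRC from 100 uM, 0.5% DMSO vehicle, duplicates. Endpoint: CYP24A1 mRNA by Fluidigm TaqMan qRT-PCR, normalized ACTB/GAPDH/POLR2A; gain/loss fit vs DMSO.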

[5] = read-out: cysteine-aspartic acid protease (CASP8), CASP8 (gene 841); test: LTEA_HepaRG_CASP8: Life Technologies and Expression Analysis (LTEA) Assay for cysteine-aspartic acid protease (CASP8) using HepaRG (AID 2283480)
Outline: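 HepaRG, 48 h exposure, duplicate wells; 8 conc, half-log from 100 uM, 0.5% DMSO. Serum-free induction medium. CASP8 mRNA by TaqMan qRT-PCR, norm. ACTB/GAPDH/POLR2A; gain/loss fitted vs DMSO.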

[6] = read-out: Cytochrome P450 (CYP2B6), CYP2B6 (gene 1555); test: LTEA_HepaRG_CYP2B6: Life Technologies and Expression Analysis (LTEA) Assay for Cytochrome P450 (CYP2B6) using HepaRG (AID 2283481)
Outline: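 HepaRG cells plated 48 h, switched to serum-free induction medium, then dosed 48 h (8 points, half-log from 100 uM, 0.5% DMSO). RNA isolated; CYP2B6 expression measured by qRT-PCR; gain or loss fitted relative to DMSO.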

[7] = read-out: Cytochrome P450 2C19 (Homo sapiens) (UniProt P33261); test: LTEA_HepaRG_CYP2C19: Life Technologies and Expression Analysis (LTEA) Assay for CYP2C19 using HepaRG (AID 2283482)
Outline: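 Transcript levels of CYP2C19 were quantified by qRT-PCR after HepaRG cells were treated for 48 hours with test chemicals up to 100 uM (eight half-log concentrations, 0.5% DMSO vehicle). Gain or loss of signal was fitted relative to DMSO.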

CYP2C8 (gene 1558) = test: LTEA_HepaRG_CYP2C8: Life Technologies and Expression Analysis (LTEA) Assay for CYP2C8 using HepaRG (AID 2283483)
Outline: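 CYP2C8 mRNA induction or loss, by qRT-PCR normalized to ACTB/GAPDH/POLR2A, is read in HepaRG cells after 48 h treatment. Concentrations run from 100 uM down in half-log dilutions, with 0.5% DMSO as vehicle and baseline.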

CYP2C9 (gene 1559) = test: LTEA_HepaRG_CYP2C9: Life Technologies and Expression Analysis (LTEA) Assay for CYP2C9 using HepaRG (AID 2283484)
Outline: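 Cells plated 48 h, switched to serum-free induction medium, then treated in duplicate for 48 h at eight concentrations (max 100 uM, 0.5% DMSO). RNA then analysed by qRT-PCR for CYP2C9; curves fitted in both directions relative to DMSO.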

CYP2E1 (gene 1571) = test: LTEA_HepaRG_CYP2E1: Life Technologies and Expression Analysis (LTEA) Assay for CYP2E1 using HepaRG (AID 2283485)
Outline: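 HepaRG cells, plated 48 h, then exposed 48 h in serum-free induction medium to eight half-log concentrations from 100 uM in 0.5% DMSO, duplicate. CYP2E1 mRNA by qRT-PCR, normalized to ACTB/GAPDH/POLR2A; bidirectional fit versus DMSO.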

CYP4A11 (gene 1579) = test: LTEA_HepaRG_CYP4A11: Life Technologies and Expression Analysis (LTEA) Assay for CYP4A11 using HepaRG (AID 2283486)
Outline: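 HepaRG, 48 h chem exposure, 8 conc (100 uM top, half-log), 0.5% DMSO vehicle; qRT-PCR readout, housekeeping-gene normalized; bidirectional curve fit vs DMSO baseline.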

[8] = read-out: Cytochrome P450 3A4 (Homo sapiens) (UniProt P08684); test: LTEA_HepaRG_CYP3A4: Life Technologies and Expression Analysis (LTEA) Assay for CYP3A4 using HepaRG (AID 2283487)
Outline: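 Differentiated HepaRG cells in serum-free induction medium exposed in duplicate for 48 h to 8 half-log concentrations up to 100 uM in 0.5% DMSO. CYP3A4 mRNA measured by qRT-PCR normalized to ACTB, GAPDH and POLR2A; bidirectional fit versus DMSO.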

[9] = read-out: DNA damage-inducible transcript 3 (DDIT3), DDIT3 (gene 1649); test: LTEA_HepaRG_DDIT3: Life Technologies and Expression Analysis (LTEA) Assay for DNA damage-inducible transcript 3 (DDIT3) using HepaRG (AID 2283488)
Outline: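 HepaRG cells, 48 h after plating, exposed 48 h in serum-free induction medium to 8 half-log concentrations up to 100 uM in 0.5% DMSO, in duplicate. DDIT3 mRNA measured by TaqMan qRT-PCR, normalized to ACTB, GAPDH and POLR2A. Fitted bidirectionally against DMSO.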

[10] = read-out: Pro-epidermal growth factor (Homo sapiens) (UniProt P01133); test: LTEA_HepaRG_EGF: Life Technologies and Expression Analysis (LTEA) Assay for Epidermal growth factor (EGF) using HepaRG (AID 2283489)
Outline: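 HepaRG, 48 h dosing, 100 uM top, half-log x8, 0.5% DMSO. Readout: TaqMan qRT-PCR (Fluidigm array), housekeeping-normalized. Gain or loss of signal fit vs DMSO.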

[11] = read-out: Early growth response protein 1 (EGR1) transcription factor, EGR1 (gene 1958); test: LTEA_HepaRG_EGR1: Life Technologies and Expression Analysis (LTEA) Assay for Early growth response protein 1 (EGR1) transcription factor using HepaRG (AID 2283490)
Outline: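 Read-out is EGR1 mRNA level by qRT-PCR, normalized to three housekeeping genes and analysed for gain or loss of signal against 0.5% DMSO. Source cells: human HepaRG, treated 48 h at up to 100 uM in half-log dilutions.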

[12] = read-out: Ezrin (EZR), EZR (gene 7430); test: LTEA_HepaRG_EZR: Life Technologies and Expression Analysis (LTEA) Assay for Ezrin (EZR) using HepaRG (AID 2283491)
Outline: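 Differentiated human HepaRG cells, 48 h after plating, were exposed in serum-free induction medium for 48 hours to eight half-log concentrations up to 100 uM in 0.5% DMSO. EZR mRNA was measured by TaqMan qRT-PCR, normalized to ACTB, GAPDH and POLR2A, and fitted bidirectionally against DMSO.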

[13] = read-out: Cytochrome P450 3A7 (Homo sapiens) (UniProt P24462); test: LTEA_HepaRG_CYP3A7: Life Technologies and Expression Analysis (LTEA) Assay for CYP3A7 using HepaRG (AID 2283492)
Outline: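 Human HepaRG liver cells, 48 h post-plating, switched to serum-free induction medium and exposed in duplicate for 48 h. Dosing: 100 uM top, half-log dilutions, 8 points, 0.5% DMSO vehicle. Read-out: CYP3A7 mRNA, gain or loss fitted against DMSO baseline.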

[14] = read-out: Cytochrome P450 (CYP1A2), CYP1A2 (gene 1544); test: LTEA_HepaRG_CYP1A2: Life Technologies and Expression Analysis (LTEA) Assay for Cytochrome P450 (CYP1A2) using HepaRG (AID 2283479)
Outline: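 CYP1A2 transcript induction or loss, quantified by Fluidigm qRT-PCR against three housekeeping genes, was fitted bidirectionally against 0.5% DMSO controls. Human HepaRG cells received eight half-log concentrations from 100 uM over 48 h.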

Apoptosis regulator Bcl-2 (Homo sapiens), sequence (P10415 whole entry, looked up): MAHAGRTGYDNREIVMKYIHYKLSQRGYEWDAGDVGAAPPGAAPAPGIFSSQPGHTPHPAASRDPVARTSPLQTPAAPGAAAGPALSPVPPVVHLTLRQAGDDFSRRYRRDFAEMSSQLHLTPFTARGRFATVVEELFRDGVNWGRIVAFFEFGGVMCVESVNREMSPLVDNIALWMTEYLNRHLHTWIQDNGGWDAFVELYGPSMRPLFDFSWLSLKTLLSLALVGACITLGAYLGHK
Cytochrome P450 3A4 (Homo sapiens), sequence (P08684 whole entry, looked up): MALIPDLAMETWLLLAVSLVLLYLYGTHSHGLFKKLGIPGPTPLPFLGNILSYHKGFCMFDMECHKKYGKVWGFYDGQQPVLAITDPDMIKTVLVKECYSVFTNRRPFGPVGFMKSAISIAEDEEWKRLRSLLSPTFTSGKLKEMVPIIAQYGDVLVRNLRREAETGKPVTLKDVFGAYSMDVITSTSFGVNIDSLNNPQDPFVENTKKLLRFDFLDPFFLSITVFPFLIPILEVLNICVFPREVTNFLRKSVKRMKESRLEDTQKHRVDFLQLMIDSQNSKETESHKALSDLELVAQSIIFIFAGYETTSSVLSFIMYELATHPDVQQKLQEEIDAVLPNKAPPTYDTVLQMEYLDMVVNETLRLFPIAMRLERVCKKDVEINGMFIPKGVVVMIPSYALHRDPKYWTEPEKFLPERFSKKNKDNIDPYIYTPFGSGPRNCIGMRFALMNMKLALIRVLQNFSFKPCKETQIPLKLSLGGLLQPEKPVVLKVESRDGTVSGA
Cytochrome P450 3A7 (Homo sapiens), sequence (P24462 whole entry, looked up): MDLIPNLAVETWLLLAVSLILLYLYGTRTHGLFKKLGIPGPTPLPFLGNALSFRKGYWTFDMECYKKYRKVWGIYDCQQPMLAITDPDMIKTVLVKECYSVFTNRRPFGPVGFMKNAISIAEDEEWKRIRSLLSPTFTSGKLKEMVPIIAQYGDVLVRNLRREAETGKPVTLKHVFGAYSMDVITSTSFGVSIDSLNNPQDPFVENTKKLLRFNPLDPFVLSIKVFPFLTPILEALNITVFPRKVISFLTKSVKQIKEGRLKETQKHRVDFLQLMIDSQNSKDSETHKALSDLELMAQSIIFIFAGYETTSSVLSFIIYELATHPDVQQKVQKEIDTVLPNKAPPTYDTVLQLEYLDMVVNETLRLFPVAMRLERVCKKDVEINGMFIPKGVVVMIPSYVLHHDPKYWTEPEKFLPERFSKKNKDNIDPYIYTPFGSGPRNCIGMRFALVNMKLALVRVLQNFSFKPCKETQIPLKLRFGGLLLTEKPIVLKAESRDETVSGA
Cytochrome P450 2C19 (Homo sapiens), sequence (P33261 whole entry, looked up): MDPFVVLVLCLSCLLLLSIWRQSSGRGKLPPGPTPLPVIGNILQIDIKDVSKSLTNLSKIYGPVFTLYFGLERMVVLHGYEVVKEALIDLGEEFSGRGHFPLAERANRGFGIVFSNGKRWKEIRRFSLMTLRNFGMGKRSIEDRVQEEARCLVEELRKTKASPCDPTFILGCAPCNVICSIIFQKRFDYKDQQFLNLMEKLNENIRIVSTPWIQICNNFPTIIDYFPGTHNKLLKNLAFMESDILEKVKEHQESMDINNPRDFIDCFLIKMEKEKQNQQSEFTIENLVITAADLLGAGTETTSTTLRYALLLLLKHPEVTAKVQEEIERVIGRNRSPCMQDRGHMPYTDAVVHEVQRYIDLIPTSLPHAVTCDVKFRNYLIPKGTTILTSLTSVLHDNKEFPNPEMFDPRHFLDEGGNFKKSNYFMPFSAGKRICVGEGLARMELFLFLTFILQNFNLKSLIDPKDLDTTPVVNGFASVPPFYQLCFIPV

For CC(C)CCCCCCOC(=O)C1CCCCC1C(=O)OCCCCCCC(C)C (configuration not stated), the outcome (BCL2L11 (gene 10018)) was “inactive”, the AC50 [1] was 3.16 nM (active) and the outcome [2] was “inactive”. The AC50 [3] was 3.16 nM (active), the AC50 (Caspase-3 (Homo sapiens)) was 3.16 nM (active) and the outcome [4] was “inactive”. The AC50 [5] was 3.16 nM (active), the outcome [6] was “inactive” and the outcome [7] was “inactive”. For the same compound, the outcome (CYP2C8 (gene 1558)) was “inactive”, the outcome (CYP2C9 (gene 1559)) was “inactive” and the outcome (CYP2E1 (gene 1571)) was “inactive”. For the same compound, the outcome (CYP4A11 (gene 1579)) was “inactive”, the outcome [8] was “inactive” and the outcome [9] was “inactive”. The outcome [10] was “inactive”, the outcome [11] was “inactive” and the outcome [12] was “inactive”. For the same compound, the outcome [13] was “inactive”.

With Nc1ccn([C@@H]2O[C@H](CO)[C@@H](O)[C@@H]2O)c(=O)n1 the outcome (BCL2L11 (gene 10018)) was “inactive”, the outcome [1] was “inactive” and the outcome [2] was “inactive”. For the same compound, the outcome [3] was “inactive”, the outcome (Caspase-3 (Homo sapiens)) was “inactive” and the outcome [4] was “inactive”. The outcome [14] was “inactive”, the outcome [5] was “inactive” and the outcome [6] was “inactive”. The outcome (CYP2C8 (gene 1558)) was “inactive”, the outcome (CYP2C9 (gene 1559)) was “inactive” and the outcome (CYP2E1 (gene 1571)) was “inactive”. The outcome (CYP4A11 (gene 1579)) was “inactive”, the outcome [8] was “inactive” and the outcome [9] was “inactive”. The outcome [10] was “inactive”, the outcome [11] was “inactive” and the outcome [12] was “inactive”. For the same compound, the outcome [13] was “inactive”.

In the case of NC(=O)N(O)[C@@H]1COc2cc(OCc3ccccc3)ccc21, the outcome (BCL2L11 (gene 10018)) is reported as “inactive”, the outcome [1] is reported as “inactive” and the outcome [2] is reported as “inactive”. The outcome [3] was “inactive”, the outcome (Caspase-3 (Homo sapiens)) was “inactive” and the outcome [4] was “inactive”. The outcome [5] was “inactive”, the AC50 [6] was 16200 nM (active) and the outcome [7] was “inactive”. For the same compound, the outcome (CYP2C8 (gene 1558)) was “inactive”, the outcome (CYP2C9 (gene 1559)) was “inactive” and the AC50 (CYP2E1 (gene 1571)) was 50000 nM (active). The outcome (CYP4A11 (gene 1579)) was “inactive”, the outcome [8] was “inactive” and the outcome [9] was “inactive”. For the same compound, the outcome [10] was “inactive”, the outcome [11] was “inactive” and the outcome [12] was “inactive”. The outcome [13] was “inactive”.
